Structures can show the parent of a compound that is named as a salt. ± gives the standard error. Among all 1,300 compounds or so, about 130 (10%) showed an effect of 50% or more. Only a selection was taken, and strong results are over-represented in it overall.
Tested on: Trichoderma virens ATCC 9645
Test: growth yield (OD600) with compound + IPBC relative to untreated control; higher = less growth inhibition
Details: compound concentration: 100 uM, IPBC concentration: 200 ng/ml
Outline: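 A biocide at 200 ng ml^−1 was co-applied to some wells, and library compounds were present in all test wells at 100 μM final. The wells held 100 μl of Trichoderma virens ATCC 9645 spores at 15,000 spores ml^−1 in potato dextrose broth, grown at 30 °C in 96-well plates, with OD600 read at 40 h and 72 h. Results are relative growth against the control without either agent, averaged across duplicate screens.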

C[C@H](O)C(=O)Nc1c(I)c(C(=O)NC(CO)CO)c(I)c(C(=O)NC(CO)CO)c1I [Iopamidol] + CCCCNC(=O)OCC#CI [3-iodo-2-propynyl butylcarbamate (IPBC)]
growth yield (40 h): 101 ± 5.7% | growth yield (72 h): 101 ± 3.8%

COc1ccc(C(=O)NCc2cccnc2)cc1C(=O)NCc1cccnc1 [Picotamide monohydrate] + CCCCNC(=O)OCC#CI [3-iodo-2-propynyl butylcarbamate (IPBC)]
growth yield (40 h): 91.2 ± 5.1% | growth yield (72 h): 97 ± 3.9%

CC(CN(C)C)CN1c2ccccc2CCc2ccccc21 (stereo unspecified) [Trimipramine maleate salt] + CCCCNC(=O)OCC#CI [3-iodo-2-propynyl butylcarbamate (IPBC)]
growth yield (40 h): 75.1 ± 0.79% | growth yield (72 h): 93.97 ± 0.84%

CC(=O)N[C@@H](CC(=O)N[C@@H](CCC(=O)O)C(=O)O)C(=O)O [Spaglumic acid] + CCCCNC(=O)OCC#CI [3-iodo-2-propynyl butylcarbamate (IPBC)]
growth yield (40 h): 95.6 ± 7.3% | growth yield (72 h): 95.1 ± 7%

CC(=O)c1ccc2c(c1)N(CCCN1CCC(CCO)CC1)c1ccccc1S2 [Piperacetazine] + CCCCNC(=O)OCC#CI [3-iodo-2-propynyl butylcarbamate (IPBC)]
growth yield (40 h): 55% | growth yield (72 h): 94.8%

CCOc1ccc(Cc2nccc3cc(OCC)c(OCC)cc23)cc1OCC [Ethaverine hydrochloride] + CCCCNC(=O)OCC#CI [3-iodo-2-propynyl butylcarbamate (IPBC)]
growth yield (40 h): 55 ± 2.2% | growth yield (72 h): 82.3 ± 2.2%

O=C1OCCN1/N=C/c1ccc([N+](=O)[O-])o1 [Furazolidone] + CCCCNC(=O)OCC#CI [3-iodo-2-propynyl butylcarbamate (IPBC)]
growth yield (40 h): 76.2 ± 8.6% | growth yield (72 h): 88.9 ± 5.2%

CNCCCN1c2ccccc2CCc2ccccc21 [Desipramine hydrochloride] + CCCCNC(=O)OCC#CI [3-iodo-2-propynyl butylcarbamate (IPBC)]
growth yield (40 h): 70.4 ± 1.4% | growth yield (72 h): 93.5 ± 3.4%

CN(C)CCCN1c2ccccc2Sc2ccc(C(F)(F)F)cc21 [Triflupromazine hydrochloride] + CCCCNC(=O)OCC#CI [3-iodo-2-propynyl butylcarbamate (IPBC)]
growth yield (40 h): 46.4 ± 2.9% | growth yield (72 h): 81.3 ± 4.3%

N=C(N)NCCN1CCCCCCC1 [Guanethidine sulfate] + CCCCNC(=O)OCC#CI [3-iodo-2-propynyl butylcarbamate (IPBC)]
growth yield (40 h): 81.3 ± 4.1% | growth yield (72 h): 90.2 ± 4.4%

NS(=O)(=O)c1cc2c(cc1Cl)N=CNS2(=O)=O [Chlorothiazide] + CCCCNC(=O)OCC#CI [3-iodo-2-propynyl butylcarbamate (IPBC)]
growth yield (40 h): 102.6 ± 0.32% | growth yield (72 h): 106 ± 2.8%

CN(C)CCCN1c2ccccc2Sc2ccccc21 [Promazine hydrochloride] + CCCCNC(=O)OCC#CI [3-iodo-2-propynyl butylcarbamate (IPBC)]
growth yield (40 h): 71.95 ± 0.16% | growth yield (72 h): 90.8 ± 3.8%

CN(C)CCCN1c2ccccc2CCc2ccccc21 [Imipramine hydrochloride] + CCCCNC(=O)OCC#CI [3-iodo-2-propynyl butylcarbamate (IPBC)]
growth yield (40 h): 81 ± 1.9% | growth yield (72 h): 96.28 ± 0.21%

CN1CCN(CCCN2c3ccccc3Sc3ccc(C(F)(F)F)cc32)CC1 [Trifluoperazine dihydrochloride] + CCCCNC(=O)OCC#CI [3-iodo-2-propynyl butylcarbamate (IPBC)]
growth yield (40 h): 4.45 ± 0.95% | growth yield (72 h): 3.46 ± 0.1%

CN1CCOC(c2ccccc2)c2ccccc2C1 (stereo unspecified) [Nefopam hydrochloride] + CCCCNC(=O)OCC#CI [3-iodo-2-propynyl butylcarbamate (IPBC)]
growth yield (40 h): 83.4 ± 1.1% | growth yield (72 h): 93.1 ± 1.1%

CC(=O)c1ccc2c(c1)N(CCCN(C)C)c1ccccc1S2 [Acetopromazine maleate salt] + CCCCNC(=O)OCC#CI [3-iodo-2-propynyl butylcarbamate (IPBC)]
growth yield (40 h): 70.84 ± 0.32% | growth yield (72 h): 91.6 ± 0.94%

CC[C@H]1OC(=O)C[C@@H](O)[C@H](C)[C@@H](O[C@@H]2O[C@H](C)[C@@H](O[C@H]3C[C@@](C)(O)[C@@H](O)[C@H](C)O3)[C@H](N(C)C)[C@H]2O)[C@@H](CC=O)C[C@@H](C)C(=O)/C=C/C(C)=C/[C@@H]1CO[C@@H]1O[C@H](C)[C@@H](O)[C@@H](OC)[C@H]1OC [Tylosin] + CCCCNC(=O)OCC#CI [3-iodo-2-propynyl butylcarbamate (IPBC)]
growth yield (40 h): 95.3 ± 7.9% | growth yield (72 h): 95.1 ± 3%

COC[C@@H](NC(C)=O)C(=O)NCc1ccccc1 [Lacosamide] + CCCCNC(=O)OCC#CI [3-iodo-2-propynyl butylcarbamate (IPBC)]
growth yield (40 h): 85.6 ± 1.4% | growth yield (72 h): 93.66 ± 0.73%

OCCN1CCN(CCCN2c3ccccc3Sc3ccc(C(F)(F)F)cc32)CC1 [Fluphenazine dihydrochloride] + CCCCNC(=O)OCC#CI [3-iodo-2-propynyl butylcarbamate (IPBC)]
growth yield (40 h): 2.86% | growth yield (72 h): 2.31 ± 0.21%

OC(CCCN1CCCCC1)(c1ccccc1)c1ccccc1 [Diphenidol hydrochloride] + CCCCNC(=O)OCC#CI [3-iodo-2-propynyl butylcarbamate (IPBC)]
growth yield (40 h): 89.4 ± 2.4% | growth yield (72 h): 96.7 ± 3.4%

CN(C)C(=N)NC(=N)N [Metformin hydrochloride] + CCCCNC(=O)OCC#CI [3-iodo-2-propynyl butylcarbamate (IPBC)]
growth yield (40 h): 85.9 ± 4.9% | growth yield (72 h): 88 ± 2.2%

CC(=O)OCC1=C(C(=O)O)N2C(=O)[C@@H](N)[C@H]2SC1 [Cephalosporanic acid, 7-amino] + CCCCNC(=O)OCC#CI [3-iodo-2-propynyl butylcarbamate (IPBC)]
growth yield (40 h): 85.1 ± 3.8% | growth yield (72 h): 94.6 ± 3.1%

CC(C)NC[C@@H](O)COc1ccc(CC(N)=O)cc1 [(R)-(+)-Atenolol] + CCCCNC(=O)OCC#CI [3-iodo-2-propynyl butylcarbamate (IPBC)]
growth yield (40 h): 101 ± 2.1% | growth yield (72 h): 98.48 ± 0.52%

— the supplement of paper PMC8007513
